The entries come from a sample that favours hits as a whole.
TTR transcr act: activators of transthyretin transcription; 92,000 tested, 1.3% active; activation, % at 16.7 µM; SH-SY5Y TTR promoter Gaussia luciferase, luminescence; 100% = recombinant luciferase protein wells;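 active means activation above the mean of all tested compounds plus 3 SD, cut at about 9.5% in these data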;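 further: cells exposed to compounds for one day before reading; 0% = median of all test compound wells on the plate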
TTR inh HuH7: HuH7 TTR transcription inhibition, counter-screen; inhibition, % at 16.7 µM; AID 1117279; HuH7 TTR promoter-Gaussia luciferase reporter, luminescence; 1,100 tested, 4% active; shares compounds with TTR transcr act;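 active means average inhibition above the solvent-only control wells' mean plus 3 SD, cut at about 15% in these data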;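 further: 0% = cells with DMSO only and 100% = cells with inhibitor control FD; inhibitors lower well luminescence so higher value means more inhibition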
TTR up confirm: human TTR transcription activation, confirmation | AID 1117280 | 1,100 tested, under 10 active | activation, % at 16.7 µM | shares compounds with TTR transcr act | SHSY5Y TTR promoter Gaussia luciferase, luminescence; 100% = purified Lucia enzyme wells, no cells;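 active means mean activation above a set limit taken from the earlier primary screen, cut at about 11% in these data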;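 further: 0% = DMSO-treated cells and 100% = recombinant Lucia luciferase without cells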
Numbers without * were called inactive.

SMILES	TTR transcr act	others
Cn1c(-c2cccc([N+](=O)[O-])c2)cnc1NCc1cccc([N+](=O)[O-])c1	0
C[C@@H]1[C@@H](O)C[C@@]2(C[C@H](O)c3cc(Cl)cc(Cl)c3O2)O[C@H]1c1ccccc1Cl	-1
C[C@H]1C(c2ccccc2F)O[C@]2(C[C@H](O)c3ccccc3O2)C[C@@H]1O (some centres not stated)	3
CCCNC(=O)N(C)C[C@@H]1Oc2cc(Br)ccc2S(=O)(=O)N([C@@H](C)CO)C[C@H]1C	3
CCCc1nc2sc3ccccc3c(=O)c2c(=O)n1Cc1ccccc1	-1
Cc1ccccc1CN1CCCCC(NC(=O)c2cccc(F)c2)C1=O (configuration not stated)	-1
CCCCOc1ccc(C(=O)NC2CCCCN(Cc3ccccc3C)C2=O)cc1 (configuration not stated)	0
CC(C)c1ccc(-n2nnnc2SCc2nc(N)nc(N)n2)cc1	1
COc1ccc(-c2c3c(nc4sc5c(=O)[nH]c(C)nc5c24)CCC3)cc1	16*	TTR inh HuH7=-6;TTR up confirm=-1
CCCCCCCCN1C(=O)[C@@H](CC(=O)NCCCOCCCC)C[C@@]2(C(=O)OC)C1=C[C@H](C(C)C)O[C@@H]2C1CC1	0
Cc1nc2sc(C(c3ccc(Cl)cc3)N3CCOCC3)c(O)n2n1 (configuration not stated)	-1
COc1ccccc1-n1cnc2c(c1=O)c1nc3ccccc3nc1n2CCc1ccccc1	1
O=C1c2ccccc2C(O)N1c1ccccc1 (configuration not stated)	0
Cc1ccccc1CN1C(=O)C(O)(CC(=O)c2ccncc2)c2ccccc21 (configuration not stated)	-3
O=C(OCc1cn(Cc2cccc(F)c2F)nn1)N1CCCC1	1
CC(C)(C)OC(=O)N[C@@H](COCc1ccccc1)C(=O)N[C@@H](CO)[C@H](O)[C@@H]1C[C@@H]1C(=O)N1CCCC1	4
Cc1cc(NC(=O)C23CC4CC(C2)CC(n2cnc([N+](=O)[O-])n2)(C4)C3)no1	-3
Nc1nc2ccc(Cl)cc2cc1C(=O)NCc1ccccc1Br	0
CCOC(=O)[C@]12CCCC3=C1N(CCC3)C(=O)[C@@H](CC(=O)N1CCC(c3ccccc3)CC1)C2	0
CCCc1c(C(=O)NNc2ccccc2OC)cnn1-c1ccccc1	12*	TTR inh HuH7=-9;TTR up confirm=0
Cc1ccc(SCc2nc(N)nc(Nc3ccccc3C)n2)c(C)c1	32*	TTR inh HuH7=-23;TTR up confirm=0
CN(C)CC(=O)c1c(N)n(Cc2ccccc2)c(=O)n(C)c1=O	0
CCN1C(=O)[C@H]2[C@H]3CN=C(SCC(=O)c4ccccc4)N3[C@@](C)(C(=O)OC)[C@H]2C1=O	13*	TTR inh HuH7=-3;TTR up confirm=0
COc1cc(C(=O)NCCC(=O)NCCc2ccc(Cl)cc2)cc(OC)c1OC	0
Cc1cc(C(=O)N2CCc3ccccc32)n(-c2ccccc2)n1	10*	TTR inh HuH7=21*;TTR up confirm=11*
SMILES	TTR transcr act	others
Cc1nc(Nc2ccc(Cl)c(Cl)c2)sc1C(=O)Nc1ccccc1	-3
CN(CCCn1ccc(N)nc1=O)Cc1ccco1	17*	TTR inh HuH7=-9;TTR up confirm=0
O=C1c2ccccc2C(=O)N1Cc1cccnc1	-2
O=C(/C=C/c1ccc(-c2ccccc2)cc1)NC1=NCCS1	3
CC1=C(C(=O)N2CCOCC2)CC(CC(=O)NCc2ccco2)C(=O)N1Cc1ccc(C(C)(C)C)cc1 (configuration not stated)	-1
CCCC1CCC(C(=O)n2nc(N)c3cc4ccc(OC)cc4nc32)CC1 (configuration not stated)	-1
O=C(/C=C/c1ccc(OC(F)F)cc1)OCC(=O)N1CCC(c2ccccc2)=N1	-1
O=C(Cn1cnc2c(nnn2Cc2ccc(F)cc2)c1=O)NCc1ccc(F)cc1	1
Cc1cccc(N(C)c2ncnc3onc(-c4ccc(F)cc4)c23)c1C	13*	TTR inh HuH7=25*;TTR up confirm=0
Cc1ccc(Nc2ccc([N+](=O)[O-])cn2)cc1Cl	1
C[C@@H]1CCCCCCCCC(=O)OCCN(C(=O)OC(C)(C)C)[C@H](C)CCCCCCCCC(=O)OCCN(C(=O)OC(C)(C)C)[C@H](C)CCCCCCCCC(=O)OCCN(C(=O)OC(C)(C)C)[C@H](C)CCCCCCCCC(=O)OCCN1C(=O)OC(C)(C)C	19*
O=c1nc2n(c3ncccc13)CCCCC2	1
N#Cc1ccc(Oc2ccc(/C=N/O)cn2)cc1	81*	TTR inh HuH7=0;TTR up confirm=-1
CC1CN(C(=O)COC(=O)c2cncc(Br)c2)CC(C)O1 (configuration not stated)	0
O=C(C1CCCCC1)N1C[C@H](n2cc(-c3ccc(F)cc3)nn2)[C@@H](O)C[C@@H]1c1ccccc1	13*	TTR inh HuH7=-7;TTR up confirm=-1
O=C(Cn1cnc2ccccc2c1=O)NCCC(=O)N1CCN(Cc2ccccc2)CC1	-2
CC(C)CNC(=O)OCc1cn(Cc2ccc(F)c(F)c2)nn1	5
CC(C)Oc1cc(F)ccc1-c1cc(C(=O)NC2CCCCC2)[nH]n1	-1
Cc1ccc(C(=O)N2CCCC(N3CCN(c4cccc(C(F)(F)F)c4)CC3)C2)s1 (configuration not stated)	0
O=C(COC(=O)c1ccc(Cl)nc1)Nc1cc(S(=O)(=O)N2CCCCC2)ccc1Cl	-1
C#CCNC(=O)C[C@H]1C[C@@]2(C(=O)OC)C(=C[C@H](C(C)C)O[C@@H]2C2CC2)N(Cc2cccc3ccccc23)C1=O	0
N/C(=N\OC(=O)c1ccc(OCC(F)(F)F)nc1)c1ccc(Cl)cc1	1
COc1ccc(CN(C(=O)Cn2nnc3ccccc32)C(C(=O)NC(C)(C)C)c2ccco2)cc1 (configuration not stated)	9.9*	TTR inh HuH7=-9;TTR up confirm=0
C/C(=N\NC(=O)COc1cccc(C)c1)c1ccc2ccccc2c1O	4
CN1C(=O)CSc2ccc(NC(=O)NCc3ccc(F)cc3)cc21	-1
SMILES	TTR transcr act	others
O=[N+]([O-])c1ccc(Cc2ccccn2)c([N+](=O)[O-])c1	7
Cc1ccc([C@H]2C[C@H](n3cc(-c4ccc(F)cc4)nn3)[C@@H](O)CN2C(=O)C2CCCCC2)cc1	6
CC(C)C(C)(C#N)NC(=O)CSc1ncnc2sc(-c3ccccc3)cc12 (configuration not stated)	-1
CCOC(=O)c1c(-c2ccccc2)csc1NC(=O)C(C)NCCCN1CCOCC1 (configuration not stated)	13*	TTR inh HuH7=-27;TTR up confirm=0
CC(C)(C)S(=O)(=O)N1C[C@H]2C(=CC[C@@H]3C(=O)N(c4ccccc4)C(=O)[C@@H]32)[C@H]1CCO	2
Cc1ccnc(NC(=O)CNC(=O)c2ccc(Br)o2)c1	1
O=C(CO/N=C/c1c(Cl)cccc1Cl)NNC(=O)c1ccc(Cl)cc1	11*	TTR inh HuH7=-16;TTR up confirm=0
Cc1sccc1/C=N/NC(=O)c1cccc2ccccc12	-2
CCC(OC(=O)c1ccco1)C(=O)NCc1ccc(OC)cc1 (configuration not stated)	-1
COc1ccc(CN2C(=O)C(CC(=O)NC3CCCCC3)CC(C(=O)N(C)C)=C2C)cc1 (configuration not stated)	0
CC1C(=O)N(Cc2cn(CCC3OCCCO3)nn2)CCS(=O)(=O)N1Cc1ccc(-c2ccc(Cl)cc2)cc1 (configuration not stated)	-3
Cc1cc(C(=O)NNC(=S)NCC(C)C)no1	0
Cc1ccccc1CN1CCCCC(NC(=O)c2cccc(C(F)(F)F)c2)C1=O (configuration not stated)	-1
O=C(c1ccccc1Oc1ccccc1)N1CCC(Oc2cccnc2)CC1	0
C1CCCN(CCCCN2CCCCCC2)CC1	10*	TTR inh HuH7=-10;TTR up confirm=0
Cc1cccc(OCC(=O)Nc2ccncc2)c1	-2
COc1cccc(NC(=O)Nc2nc3ncccn3c2-c2ccc(C(F)(F)F)cc2)c1	2
